Among the data in PubChem BioAssay are composite z-score and z-score values, retold here.

Calls of active or inactive are those of the source. Unless noted, the rule behind the calls is not given here.

Test [1] relates to Wnt5a (protein binding on small-molecule microarray). Briefly: small molecules binding Wnt5a protein – biophysical, small-molecule microarray, 635/667 nm fluorescence, primary screen (AID 1142).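 Note: fluorescence read at 667 nm with signal to noise per printed feature.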 Conditions: 635 nm fluorescence, higher = more signal.
Test [2] in a line: ATP-based viability of Huh7 replicon cells – cell-based, CellTiter-Glo luminescence, basal, 48 h, cytotoxicity control for HCV replication inhibitor project, primary screen (AID 1143).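 Note: Huh7 hepatoma cells carrying a hepatitis C replication reporter with no stimulus; test concentration not given here.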 As to conditions: higher = more signal, called active from +8 up or from −8 down.
A short description of test [3]: Pseudomonas biofilm growth suppression – PAO1 strain, BacTiter-Glo luminescence, LB-PBS, primary screen (AID 1144). As to conditions: P. aeruginosa PAO1 biofilm, 12 h, higher = more signal.
Test [4] can be described thus: basal CRE-LacZ reporter activity in PC12 – cell-based, unstimulated, primary screen (AID 1145). Conditions: no forskolin, luminescence, 4.5 h, higher = more signal, called active from +8 up or from −8 down.
Test [5] is described as follows: forskolin-driven CRE-LacZ activity in PC12 – cell-based, CRE-LacZ reporter, forskolin-stimulated, primary screen (AID 1146).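 Note: PC12 cells with 6xCRE LacZ reporter stimulated by forskolin 10 µM; beta-galactosidase reporter signal reflecting CREB driven transcription.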 As to conditions: luminescence, 4.5 h, higher = more signal, called active from +8 up or from −8 down.
Test [6] concerns the target Streptavidin (Streptomyces avidinii) (UniProt P22629). The test is described as follows: compounds binding control protein streptavidin – biophysical, small-molecule microarray, 635/667 nm fluorescence, artefact control for SMM compound annotation, primary screen (AID 1147).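 Note: signal reflects streptavidin binding to arrayed compounds as a control protein.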 Conditions: higher = more signal.
A short description of test [7]: probe aInhba binding on compound microarray – biochemical, small-molecule microarray, 635/667 nm fluorescence, primary screen (AID 1148).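 Note: score merges 667nm spot fluorescence with signal-to-noise for antibody binding to printed compounds.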 Conditions: higher = more signal.
Test [8] addresses Torsin-1A (Homo sapiens) (UniProt O14656). Briefly: TOR1A wild-type binding on microarray – cell lysate, small-molecule microarray, lysate, 635/667 nm, primary screen (AID 1149). Conditions: COS7 hTOR1A-WT lysate, 635 nm fluorescence, higher = more signal.
Test [9] has the same target. The test is described as follows: torsin A mutant lysate binding on microarrays – cell lysate, small-molecule microarray, COS7 lysate, 635/667 nm fluorescence, primary screen (AID 1150).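 Note: score pools 667 nm emission and signal to noise measuring lysate protein binding.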 As to conditions: COS7 hTOR1A mutant lysate, 635 nm fluorescence, higher = more signal.
For test [10], the system named is Sonic hedgehog protein (Shh). Briefly: Sonic hedgehog microarray binding compounds – biochemical, small-molecule microarray, 635/667 nm fluorescence, primary screen (AID 1151).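 Note: Shh protein binding to compounds spotted on small-molecule microarray slides; score combines spot fluorescence intensity with signal-to-noise across triplicate slides.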 As to conditions: 635 nm fluorescence, higher = more signal.

Torsin-1A (Homo sapiens), sequence (O14656 whole entry, looked up): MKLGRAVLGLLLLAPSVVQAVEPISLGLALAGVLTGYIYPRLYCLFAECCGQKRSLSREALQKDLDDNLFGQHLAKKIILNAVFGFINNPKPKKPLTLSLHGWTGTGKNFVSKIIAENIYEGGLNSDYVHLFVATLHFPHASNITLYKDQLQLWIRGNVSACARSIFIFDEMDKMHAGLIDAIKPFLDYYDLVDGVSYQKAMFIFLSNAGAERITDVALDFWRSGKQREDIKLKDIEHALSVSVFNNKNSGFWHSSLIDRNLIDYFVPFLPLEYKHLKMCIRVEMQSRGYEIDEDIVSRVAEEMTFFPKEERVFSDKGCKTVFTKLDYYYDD
Streptavidin (Streptomyces avidinii), sequence (P22629 whole entry, looked up): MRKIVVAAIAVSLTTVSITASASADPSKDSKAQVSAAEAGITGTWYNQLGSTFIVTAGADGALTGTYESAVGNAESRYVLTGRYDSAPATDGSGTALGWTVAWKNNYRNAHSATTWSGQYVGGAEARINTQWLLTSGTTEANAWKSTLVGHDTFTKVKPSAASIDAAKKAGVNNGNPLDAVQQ

With `COc1ccc(C(=O)Nc2ccc(CN3C(=O)[C@]4(O[C@H](CC(=O)N5CCC[C@H]5CO)[C@@H]([Si](C)(C)c5ccc(OC)cc5)[C@@H]4C)c4ccccc43)cc2)cc1`, the composite z-score in test [1] was determined as 0.156; in test [6] it was 0.111; in [7] it was 0.0785; with Torsin-1A (Homo sapiens) [8], 0.585; with Torsin-1A (Homo sapiens) [9] it was 0.421; in [10] it was 2.05. Further, the z-score in [2] was -4.81 (inactive); in test [3] it was -0.00818 (inactive); in test [4], 2.62 (inactive); in [5], 0.124 (inactive).
For `COC(=O)[C@@]1(Cc2ccccc2)[C@H]2c3cc(C(=O)N4CCCC4)n(Cc4c(CO)[nH]cc(C)c4=O)c3C[C@H]2CN1C(=O)c1ccccc1`, the composite z-score in [1] was 0.652; in [6], 1.01; in test [7] it was -0.101; in the test with Torsin-1A (Homo sapiens) [8], 0.4; in the test with Torsin-1A (Homo sapiens) [9] it was 0.491; in test [10] it was -0.547. In addition, the z-score in test [2] was 0.0519 (inactive); in test [3], -0.0914 (inactive); in test [4], 0.0109 (inactive); in test [5], 0.473 (inactive).
Take `C=CCC(OC(C)=O)[C@@H]1[C@@H](N(Cc2ccc(-c3ccccc3)cc2)C(=O)Cc2ccc(F)cc2)c2cc(OCCCO)ccc2N1C(=O)c1ccc2ccccc2c1` (stereo not given in full): the composite z-score in test [1] is -0.121; in test [6] it was -0.0075; in [7], 0.0464; in the test with Torsin-1A (Homo sapiens) [8], -0.287; with Torsin-1A (Homo sapiens) [9], -0.0056; in test [10] it was 0.627. For the same compound, the z-score in test [2] was 0.0038 (inactive); in test [3], 0.197 (inactive); in test [4], 0.819 (inactive); in test [5] it was 0.601 (inactive).
On to `COc1ccc([Si](C)(C)[C@H]2[C@H](CC(=O)N3CCC[C@H]3CO)O[C@@]3(C(=O)N(Cc4cccc(N5CCOC5=O)c4)c4ccccc43)[C@@H]2C)cc1`, for which the composite z-score in test [1] was 0.307; in test [6] it was 0.0063; in test [7] it was -0.0468; with Torsin-1A (Homo sapiens) [8], 0.716; with Torsin-1A (Homo sapiens) [9], 0.58; in test [10], 1.99. In addition, the z-score is -5.09 (inactive) in [2], 0.621 (inactive) in [3], 0.395 (inactive) in [4] and -0.135 (inactive) in [5].
For the compound `COC(=O)c1c(CC[C@@H](CO)NC(=O)N[C@@H](Cc2ccccc2)Cn2cc(-c3ccccn3)nn2)oc(C(=O)N2CCOCC2)c1C(=O)OC`, the composite z-score in test [1] was -0.216; in test [6], -0.0372; in test [7] it was 0.0184; with Torsin-1A (Homo sapiens) [8] it was -0.481; with Torsin-1A (Homo sapiens) [9], 0.182; in [10], 1.72. For the same compound, the z-score was -0.625 (inactive) in [2], -0.301 (inactive) in test [3], 0.498 (inactive) in test [4] and -0.248 (inactive) in [5].
On to `COC(=O)c1c2oc(c1C(=O)OC)C(=O)N[C@@H](C(C)C)Cn1cc(nn1)C1(CCCCC1)NC(=O)N[C@H](CO)CC2`, for which the composite z-score in [1] was 0.432; in test [6], 0.177; in test [7], -0.0477; with Torsin-1A (Homo sapiens) [8] it was 0.935; with Torsin-1A (Homo sapiens) [9], 0.48; in test [10], 0.246. The z-score in [2] was 0.24 (inactive); in test [3], -0.377 (inactive); in test [4] it was 2.08 (inactive); in test [5] it was -0.178 (inactive).
Consider `CC(C)Cc1ccc(CN2CC[C@@H](N)C2)cc1`, for which the composite z-score was -0.544 in [1]; -1.27 in [6]; -0.0357 in test [7]; -1.79 in the test with Torsin-1A (Homo sapiens) [8]; -0.677 with Torsin-1A (Homo sapiens) [9]; -0.0963 in test [10]. Besides, the z-score in test [2] is -3.26 (inactive); in [3], -1.53 (inactive); in [4] it was -0.688 (inactive); in test [5], 1.52 (inactive).
Regarding `C=CC[C@@]1(C(=O)N2CCCCC2)N=C(c2ccc(OCCCO)cc2)O[C@@H]1c1ccccc1N=[N+]=[N-]`, the composite z-score is 0.288 in test [1]; 1.18 in [6]; 0.0391 in [7]; -0.151 with Torsin-1A (Homo sapiens) [8]; 1.03 with Torsin-1A (Homo sapiens) [9]; -0.0797 in [10]. The z-score in test [2] is -4.35 (inactive); in test [3], -0.588 (inactive); in test [4], 4.01 (inactive); in [5] it was -1.53 (inactive).
As to `CN1C(=O)C2C=CC(C(O)C=Cc3ccc([N+](=O)[O-])cc3)N(Nc3ccccc3)C2C1=O` (stereo not given), the composite z-score in test [1] was 0.286; in test [6] it was 1.16; in test [7] it was 0.0497; with Torsin-1A (Homo sapiens) [8], 0.0394; with Torsin-1A (Homo sapiens) [9], -0.0071; in [10] it was 0.428. Besides, the z-score in test [2] was -0.143 (inactive); in test [3], -0.585 (inactive); in test [4] it was 0.426 (inactive); in test [5], 0.528 (inactive).
With `O=C1C2C=CC(C(O)C=Cc3ccc([N+](=O)[O-])cc3)N(Nc3ccccc3F)C2C(=O)N1c1ccccc1` (stereo not given), the composite z-score in test [1] is 0.265; in [6], 1.77; in [7], 0.095; in the test with Torsin-1A (Homo sapiens) [8] it was 0.422; in the test with Torsin-1A (Homo sapiens) [9] it was 0.31; in test [10], -0.0025. Moreover, the z-score is -0.071 (inactive) in [2], 0.0113 (inactive) in test [3], -0.424 (inactive) in test [4] and -0.156 (inactive) in test [5].
Turning to `Cc1ccc(S[C@]2(C(=O)O)CC(=O)N(Cc3ccccc3C(F)(F)F)[C@@H]2c2ccc(CO)cc2I)cc1`, the composite z-score was 0.192 in [1]; -0.584 in [6]; -0.193 in test [7]; -0.46 in the test with Torsin-1A (Homo sapiens) [8]; 1.98 with Torsin-1A (Homo sapiens) [9]; 0.0365 in test [10]. The z-score is -1.03 (inactive) in test [2], 0.586 (inactive) in [3], -0.619 (inactive) in test [4] and 1.81 (inactive) in [5].
